Measured values reported in PubChem BioAssay (Tox21).
Inconclusive results are not listed. The source made the active and inactive calls. The call rests on the fitted dose curve; in most records, active means well fitted curve in the direction sought with a large enough effect in the repeat runs; inconclusive means weak or mixed curves; inactive means no such curve, though single readings can be large; an effect the other way counts as inactive or inconclusive.

Key:
[1] = A CellTox Green Cytotoxicity Assay to monitor cytotoxicity in HepG2 cells - 24 hour (AID 1224878); further: nearly all actives have a fitted effect of over 45% in size
How it was run: (§1)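 Cells and non-lytic dye reagent are dispensed together (600 HepG2 cells/well) and incubated 5 h before DMSO compound transfer. Kinetic fluorescence is then recorded in the same wells during 40 h at 37 C.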

[2] = A CellTox Green Cytotoxicity Assay to monitor cytotoxicity in HepG2 cells - 40 hour (AID 1224879); further: nearly all actives have a fitted effect of over 40% in size
How it was run: as §1

[3] = qHTS RealTime-Glo MT Cell Viability Assay in HEK293 cells - 0 hour (AID 1224880); further: top concentration of the series differs between compounds; nearly all actives have a fitted effect of over 45% in size
How it was run: (§2)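 Real-time viability in HEK293: signal arises when living cells convert a prosubstrate for NanoLuc in the medium, so luminescence tracks viable cell number. Compound (23 nL, DMSO) added 5 h post-seeding; kinetic reads at 0–40 h, 37 C.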

[4] = A CellTox Green Cytotoxicity Assay to monitor cytotoxicity in HEK293 cells - 32 hour (AID 1224881); further: nearly all actives have a fitted effect of over 40% in size
How it was run: (§3)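 Cells (HEK293, 600/well) and dye reagent are dispensed together. After 5 h at 37 C, 23 nL compound is pinned in. Plates stay at 37 C for 40 h with fluorescence read at 0h, 8h, 16h, 24h, 32h and 40h.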

[5] = A CellTox Green Cytotoxicity Assay to monitor cytotoxicity in HepG2 cells - 0 hour (AID 1224882); further: nearly all actives have a fitted effect of over 35% in size
How it was run: as §1

[6] = A CellTox Green Cytotoxicity Assay to monitor cytotoxicity in HepG2 cells - 32 hour (AID 1224883); further: nearly all actives have a fitted effect of over 50% in size
How it was run: as §1

[7] = A CellTox Green Cytotoxicity Assay to monitor cytotoxicity in HEK293 cells - 8 hour (AID 1224884); further: nearly all actives have a fitted effect of over 35% in size
How it was run: as §3

[8] = qHTS RealTime-Glo MT Cell Viability Assay in HepG2 cells - 16 hour (AID 1224885); further: nearly all actives have a fitted effect of over 50% in size
How it was run: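 Viability was tracked continuously by NanoLuc luminescence from prosubstrate reduced by living HepG2 cells, at successive time points over 40 h of compound exposure. Cells with reagent were preincubated 5 h at 37 °C before compound addition.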

[9] = qHTS RealTime-Glo MT Cell Viability Assay in HEK293 cells - 24 hour (AID 1224886); further: top concentration of the series differs between compounds; nearly all actives have a fitted effect of over 50% in size
How it was run: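 Viability tracked continuously by luminescence as live cells reduce a prosubstrate for NanoLuc; HEK293 cells preincubated 5 h, compound-treated at 37 C, and read at 0, 8, 16, 24, 32 and 40 h.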

[10] = qHTS RealTime-Glo MT Cell Viability Assay in HEK293 cells - 8 hour (AID 1224887); further: top concentration of the series differs between compounds; nearly all actives have a fitted effect of over 50% in size
How it was run: as §2
On the % scale 0 is the no-effect control and ±100 the full control effect.

O=C(O)CSCC(=O)NC1CCSC1=O (stereo not given)
inactive: Potency [1] | Potency [2] | Potency [3] | Potency [4] | Potency [5] | Potency [6] | Potency [7] | outcome [8] | Potency [9] | Potency [10]

CC1=NN(c2ccc(S(=O)(=O)O)cc2)C(=O)C1
inactive: Potency [1] | Potency [2] | Potency [3] | Potency [4] | Potency [5] | Potency [6] | Potency [7] | outcome [8] | Potency [9] | Potency [10]

O=C=NCC1CCCC(CN=C=O)C1 (stereo not given)
inactive: Potency [1] | Potency [2] | Potency [3] | Potency [4] | Potency [5] | Potency [6] | Potency [7] | outcome [8] | Potency [9] | Potency [10]

CCN(CC)CCN
inactive: Potency [1] | Potency [2] | Potency [3] | Potency [4] | Potency [5] | Potency [6] | Potency [7] | outcome [8] | Potency [9] | Potency [10]

COc1cc2c(cc1OC)CN(C(=O)[C@H](C)N[C@@H](CCc1ccccc1)C(=O)O)[C@H](C(=O)O)C2
inactive: Potency [1] | Potency [2] | Potency [3] | Potency [4] | Potency [5] | Potency [6] | Potency [7] | outcome [8] | Potency [9] | Potency [10]

CCCCOCCOC(=O)COc1ccc(Cl)cc1Cl
inactive: Potency [1] | Potency [2] | Potency [3] | Potency [4] | Potency [5] | Potency [6] | Potency [7] | outcome [8] | Potency [9] | Potency [10]

CC(=O)CC(=O)Nc1ccc(C)cc1C
inactive: Potency [1] | Potency [2] | Potency [3] | Potency [4] | Potency [5] | Potency [6] | Potency [7] | outcome [8] | Potency [9] | Potency [10]

C=CC(=O)CCCCC
inactive: Potency [1] | Potency [2] | Potency [3] | Potency [4] | Potency [5] | Potency [6] | Potency [7] | outcome [8] | Potency [9] | Potency [10]

CCC/C=C(\C=O)CC
inactive: Potency [1] | Potency [2] | Potency [3] | Potency [4] | Potency [5] | Potency [6] | Potency [7] | outcome [8] | Potency [9] | Potency [10]

CC(=O)C1C(=O)C=C(C)OC1=O (stereo not given)
inactive: Potency [1] | Potency [2] | Potency [3] | Potency [4] | Potency [5] | Potency [6] | Potency [7] | outcome [8] | Potency [9] | Potency [10]

N[C@@H](Cc1ccc(O)cc1)C(=O)O
inactive: cytotoxicity [1] -12.9% [at 6.97 µM] | cytotoxicity increase [2] -8.31% [at 6.97 µM] | activity change, negative = cytotoxicity [3] 4.85% [at 6.97 µM] | cytotoxicity increase [4] 4.36% [at 6.97 µM] | cytotoxicity [5] 1.32% [at 6.97 µM] | cytotoxicity increase [6] -9.11% [at 6.97 µM] | cytotoxicity increase [7] -1.4% [at 6.97 µM] | activity change, negative = cytotoxic [8] 0.618% [at 6.97 µM] | activity change, negative = cytotoxicity [9] -0.381% [at 6.97 µM] | activity change, negative = cytotoxicity [10] 10.4% [at 6.97 µM]

CC(C)C1OCCN1CCOC(=O)NCCCCCCNC(=O)OCCN1CCOC1C(C)C (stereo not given)
inactive: Potency [1] | Potency [2] | Potency [3] | Potency [4] | Potency [5] | Potency [6] | Potency [7] | outcome [8] | Potency [9] | Potency [10]

CCCSSCCC
inactive: Potency [1] | Potency [2] | Potency [3] | Potency [4] | Potency [5] | Potency [6] | Potency [7] | outcome [8] | Potency [9] | Potency [10]

C=CCOC(=O)CCCCCC
inactive: Potency [1] | Potency [2] | Potency [3] | Potency [4] | Potency [5] | Potency [6] | Potency [7] | outcome [8] | Potency [9] | Potency [10]

NCCOCCN
inactive: Potency [1] | Potency [2] | Potency [3] | Potency [4] | Potency [5] | Potency [6] | Potency [7] | outcome [8] | Potency [9] | Potency [10]

CCC[C@@H]1C[C@@H](C(=O)N[C@@H]([C@H]2O[C@H](SC)[C@H](O)[C@@H](O)[C@H]2O)[C@@H](C)O)N(C)C1
inactive: Potency [1] | Potency [2] | Potency [3] | Potency [4] | Potency [5] | Potency [6] | Potency [7] | outcome [8] | Potency [9] | Potency [10]

CCc1occc(=O)c1O
inactive: Potency [1] | Potency [2] | Potency [3] | Potency [4] | Potency [5] | Potency [6] | Potency [7] | outcome [8] | Potency [9] | Potency [10]

CC(Oc1cc(Cl)ccc1Cl)C(=O)O (stereo not given)
inactive: Potency [1] | Potency [2] | Potency [3] | Potency [4] | Potency [5] | Potency [6] | Potency [7] | outcome [8] | Potency [9] | Potency [10]

CC1(C)Oc2ccc(C#N)cc2[C@@H](N2CCCC2=O)[C@@H]1O
inactive: Potency [1] | Potency [2] | Potency [3] | Potency [4] | Potency [5] | Potency [6] | Potency [7] | outcome [8] | Potency [9] | Potency [10]
